Test system: CSF1R-autoinhibited
Details: concentration: 1 μM, replicates: in singlicate; n = 1
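Also: KINOMEscan kinase panel screen.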

Row | Structure (SMILES) | %Inh
1 | COc1ccc(NC(=O)Nc2ccc(C)c(-c3ccc(C(=O)Nc4ccncc4)cc3)c2)cc1 [GSK1398475] | 0%
2 | Clc1ccc(-c2cc(-c3c[nH]nc3-c3ccccn3)ccn2)cc1 [GW681251] | 0%
3 | CC(C)(C)OC(=O)NC1CCCN(c2cc(-c3ccc4c(N)n[nH]c4c3)nc(N)n2)C1 (stereo not drawn) [GSK2286096] | 0%
4 | CSc1ccc(NC2=C(c3ccccc3Cl)C(=O)NC2=O)cc1 [SB-342411] | 0%
5 | COC(=O)c1cccc(NC(=O)NCCNc2ccnc(Nc3ccc(F)cc3)n2)c1 [GSK1379883] | 0%
6 | Fc1cccc(COc2ccc(Nc3ncnc4sc(-c5ccc[nH]5)cc34)cc2Cl)c1 [GW707818] | 28%
7 | c1ccc(-c2ccc3c(-c4ccnc(Nc5ccc6c(c5)OCCO6)n4)cnn3n2)cc1 [GW818941] | 0%
8 | Fc1cccc(COc2ccc(Nc3ncnc4cc[nH]c34)cc2Cl)c1 | 0%
9 | COc1cc2c(Nc3cccc(NC(=O)c4ccccc4)c3)ncnc2cc1OCCCN1CCOCC1 [GSK223810] | 0%
10 | COc1ccc(NC(=O)c2ccc(-c3cc(-c4nnc(C)o4)ccc3C)cc2)cc1 [GW595885] | 7%
11 | Cl.Fc1ccccc1COc1ccc(Nc2ncnc3ccc(-c4nnc(C(F)(F)F)o4)cc23)cc1Cl [GW424170] | 0%
12 | CNc1nccc(-c2c(-c3ccc(F)cc3)ncn2CCCN2CCOCC2)n1 [SB-222516] | 0%
13 | Cc1cc(N2CCC(NS(=O)(=O)c3ccc(F)cc3)CC2)nc(Nc2cccc(C#N)c2)n1.O=C(O)C(F)(F)F [GSK1653537] | 0%
14 | Cn1ccc2ncnc(Oc3ccc(NC(=O)Nc4cccnc4)c(Cl)c3)c21 | 0%
15 | O=C(c1ccc(-c2cc(-c3c[nH]nc3-c3ccccn3)ccn2)cc1)N1CCCC1 [GW792479] | 0%
16 | Nc1nc(-c2ccc3c(N)n[nH]c3c2)cc(N2CCC[C@@H](C(=O)Nc3ccccc3)C2)n1.O=C(O)C(F)(F)F.O=C(O)C(F)(F)F [GSK2288359] | 0%
17 | Cl.Cl.c1ccc(-c2cc3ccncc3cc2OC2CCNCC2)cc1 [GSK1122999] | 5%
18 | Fc1ccc(-c2ncn(CCCNCc3ccccc3)c2-c2ccncc2)cc1 | 19%

Row | Structure (SMILES) | %Inh
19 | CCn1c(-c2ccncc2)nc2cnccc21 [SB-735216] | 47%
20 | C[C@H]1CC[C@@H](C(=O)Nc2ccccc2)CN1c1cc(-c2ccc3c(N)n[nH]c3c2)nc(N)n1 [GSK2283293] | 26%
21 | NC(=O)c1sc(-n2cnc3ccccc32)cc1OCc1ccccc1F [GSK1024306] | 24%
22 | Cl.Cn1ccc(-c2cccc(Nc3ccnc4cc(-c5nccs5)ccc34)c2)n1 [GW525701] | 29%
23 | FC(F)(F)c1cc(Nc2nccc(-c3c(-c4ccc(Cl)cc4)nn4ncccc34)n2)ccc1Cl [GW829351] | 0%
24 | N#Cc1ccc(Oc2ccc(Nc3ncnc4cc[nH]c34)cc2Cl)cc1 | 3%
25 | OCCOCCn1ccc2ncnc(Nc3ccc(Oc4cccc(Cl)c4)c(Cl)c3)c21 | 0%
26 | Fc1cccc(COc2ccc(Nc3ncnc4nn5ccccc5c34)cc2Cl)c1 [GW689066] | 37%
27 | Nc1nc(-c2ccccn2)c(-c2ccnc3ccccc23)s1 [GW548057] | 58%
28 | CCCc1ccc(S(=O)(=O)NC2CCN(c3ccnc(Nc4ccc(OC)cc4)n3)C2)cc1 (stereo not drawn) [GSK1379737] | 23%
29 | Cc1ccc(O)cc1Nc1cc(C(F)(F)F)nc2ccc(-c3ccncc3)cc12 [GW630823] | 0%
30 | CNc1nccc(-c2c(-c3ccc(F)cc3)ncn2C2CCN(C)CC2)n1 [SB-222903] | 0%
31 | Nc1nc(-c2cccnc2)c(-c2ccnc3ccccc23)s1 [GW684083] | 0%
32 | O=C(Nc1ccccc1)Nc1ccc(Oc2ccc3nccn3n2)cc1 | 0%
33 | CC(C)(C)c1ccc(-n2cnc3c(N)ncnc32)cc1 [SKF-97263] | 0%
34 | Cc1ccc(NC(=O)c2cccc(C#N)c2)cc1-c1ccc(C(=O)Nc2ccncc2)cc1 [GSK1398463] | 0%
35 | Cc1ccc(C)c(NC(=O)NCCNc2ccnc(Nc3ccc(F)cc3)n2)c1 [GSK1379878] | 15%
36 | Nc1nccc2scc(-c3ccc4c(c3)CCN4C(=O)Cc3cc(F)ccc3F)c12 [GSK2587663] | 0%
